The text below walks through data of PubChem BioAssay (EPA / NIEHS).

Calls of active or inactive are those of the source. Rule for the calls: active = hit-call score of the fitted dose curve at least 0.9, where 1 is the maximum; inactive = score below 0.9.

Usually AC50 stands for the concentration giving half of the maximal activity seen.

The nature of this test: ATG_Ets_CIS: Attagene CIS-FACTORIAL HepG2 Assay for human Erythroblast Transformation Specific (ETS) (AID 2282941). The note with it: HepG2 ETS cis-reporter transcription, actives raise or lower the signal. As for the experimental part:
ATG_CIS is a cell-based, multiplexed-readout assay that uses HepG2, a human liver cell line, with measurements taken at 24 hours after chemical dosing in a 24-well plate.ATG_Ets_CIS is one of 52 assay component(s) measured or calculated from the ATG_CIS assay. It is designed to make measurements of mRNA induction, a form of inducible reporter, as detected with fluorescence intensity signals by Reverse transcription polymerase chain reaction (RT-PCR) and Capillary electrophoresis technology.Data from the assay component ATG_Ets_CIS was analyzed into 1 assay endpoint. This assay endpoint, ATG_Ets_CIS, was analyzed with bidirectional fitting relative to DMSO as the negative control and baseline of activity. Using a type of inducible reporter, measures of mRNA for gain or loss-of-signal activity can be used to understand the reporter gene at the transcription factor-level as they relate to the gene ETS1. Furthermore, this assay endpoint can be referred to as a primary readout, because this assay has produced multiple assay endpoints where this one serves a reporter gene function. To generalize the intended target to other relatable targets, this assay endpoint is annotated to the dna binding intended target family, where the subfamily is winged helix-turn-helix.
Human liver HepG2 cells are transiently transfected with multiple reporter transcription units (MRTUs) in 6-well plates using FuGene 6 reagent (Roche; 3 ml FuGene/1 mg DNA). The MRTU constructs are regulated by a cis-regulating element (promoter). […] A major difference between the CIS and TRANS system is that in CIS activities of endogenous TFs are measured, whereas the TRANS assay evaluates changes in activities of exogenous, chimeric NR-Gal4 proteins. […] At the end of 24 hour incubation, total RNA was isolated using TriZol reagent (Invitrogen). The isolated RNA is then reverse-transcribed using oligo(dT) primer and Mo-MLV reverse transcriptase (Invitrogen) with DNAse I (Ambion) treatment for 30 min. The one-tenth of the produced cDNA was amplified by PCR using Taq DNA polymerase (Invitrogen) and two reporter sequence-specific primers. The PCR products were fluorescently labeled by primer extension with 6-arboxyfluorescein (6-FAM) 5'-labeled reporter sequence-specific primer (2 min at 95 C, 20 s at 68 C and 10 min at 72 C) and these products were digested with 5U of HpaI (New England Biolabs) for 2h at 37 C. The fragments were purified using Qiaquick PCR columns (Qiagen), analyzed on an ABI 3130xL genetic analyzer (Applied Biosystems) with peak positions identified by using a set of X-rhodamine (ROX)-labeled MapMarker1000 molecular weight standards (BioVentures). The raw capillary electrophoresis data was processed using Attagraph software (Attagene).
Consider `O=C(CCl)Nc1ccccc1`, for which the result was inactive. On the same count and under the same terms, the result for `Cc1cccc(C)c1NC(=O)CN1CCCC1=O` reads “inactive”. In the case of `CCCCCCCCCCCCCCC(Br)C(=O)O` (stereo not given), the outcome was inactive.

`C1CN2CCN1CC2`: the compound was classed as inactive. Same read-out and setting: the value for `CC[N+](CC)(CC)CC` was “inactive”. `OC(c1ccc(Cl)cc1)(c1ccc(Cl)cc1)c1cccnc1`: the outcome was inactive.

Turning to `O=S1(=O)OC(c2cc(Br)c(O)c(Br)c2)(c2cc(Br)c(O)c(Br)c2)c2ccccc21`, the compound was called inactive. Still for that read-out and setting: the result for `CCOP(=S)(OCC)SCS(=O)(=O)C(C)(C)C` reads “inactive”. As for `CC(C)(C)c1cc([N+](=O)[O-])cc(C(C)(C)C)c1O`, the concentration at half-maximal activity (AC50) is 52.1 µM (active).

As for `O=S(=O)(c1ccc(Cl)cc1)c1cc(Cl)c(Cl)cc1Cl`, the compound was classed as inactive.

Regarding `CC(C)(c1ccccc1)c1cc(-n2nc3ccccc3n2)c(O)c(C(C)(C)c2ccccc2)c1`, the call was inactive. On the same count and under the same terms, the result for `C=CCc1ccccc1O` reads “inactive”; that for `Cc1cccc(N=Nc2ccc(N(C)C)cc2)c1`, “inactive”. As to `O=C1c2ccccc2C(=O)C1C(=O)C(c1ccccc1)c1ccc(Cl)cc1` (stereo not given), the concentration at half-maximal activity (AC50) was 182 µM (active). Consider `O=c1oc2ccccc2c(O)c1C(CC(O)c1ccc(-c2ccc(Br)cc2)cc1)c1ccccc1` (stereo not given), for which the compound was called inactive. Same read-out and setting: the result for `N#Cc1cccnc1` reads “inactive”. Still for that read-out and setting: the result for `C=CCCl` reads “inactive”; that for `O=C(NC(=O)c1c(F)cccc1F)Nc1ccc(Cl)cc1`, “inactive”. Same read-out and setting: the result for `Cc1ccccc1OP(=O)(Oc1ccccc1)Oc1ccccc1` reads “inactive”; that for `N#Cc1ccncc1`, “inactive”.

Turning to `CC(C)(C)c1ccccc1O`, the compound was classed as inactive. Turning to `CC(C)=CC1C(C(=O)OCc2cccc(Oc3ccccc3)c2)C1(C)C` (stereo not given), the compound was called inactive. Take `CCOCn1c(-c2ccc(Cl)cc2)c(C#N)c(Br)c1C(F)(F)F`: the AC50 was 60.1 µM (active). For the compound `C[C@H]1C(=O)O[C@@H]2CCN3CC=C(COC(=O)[C@](C)(O)[C@]1(C)O)[C@H]23`, the result was inactive. On the same count and under the same terms, the value for `C=CC(Cl)CCl` (stereo not given) was “inactive”.

As for `CC(c1ccccc1)(c1ccc(O)cc1)c1ccc(O)cc1`, the half-maximal activity concentration (AC50) is 20.1 µM (active). Turning to `Cc1cccc(OP(=O)(Oc2cccc(C)c2)Oc2cccc(C)c2)c1`, the compound was called inactive.

`O=NN1CCCCCCC1`: the call was inactive. Same read-out and setting: the value for `Brc1ccc(Oc2c(Br)cc(Br)cc2Br)c(Br)c1` was “inactive”; that for `CCOP(=S)(OCC)O/N=C(\C#N)c1ccccc1` was “inactive”; that for `OCC(c1ccc(Cl)cc1)c1ccc(Cl)cc1` was “inactive”. The same measure, in the same setting: the result for `NC(=O)CCl` reads “inactive”. Same read-out and setting: the result for `NNCCO` reads “inactive”; that for `c1ccc(-c2cccc(-c3ccccc3)c2)cc1`, “inactive”.

As to `CN(N=O)c1ccc([N+](=O)[O-])cc1`, the compound was called inactive. Same read-out and setting: the result for `O=[N+]([O-])c1c2ccccc2cc2ccccc12` reads “inactive”; that for `Cc1cc(Cl)ccc1OC(C)C(=O)O` (stereo not given), “inactive”; that for `CCOP(=O)(OCC)SCCSCC`, “inactive”. On the same count and under the same terms, the value for `CC(C)O.CC(C)O.OCCN(CCO)CCO.OCCN(CCO)CCO.[Ti]` was “inactive”; that for `CN(C)CCN(C)C` was “inactive”.
